# Data published in the supplement of paper PMC10338343.
# ± gives the standard deviation. The full ranking holds about 5,500 sequences; the median of “pre-steady-state target cleavage rate” is about 0.1, and the highest 2% start at about 0.64. The full list was thinned out, with the highest values kept by preference.
# Test system: MIWI (PIWIL1) piRISC loaded with piRNA #2 (30 nt)
# Assay: pre-steady-state target cleavage rate (min^-1); MIWI and MILI are mouse PIWI proteins and EfPiwi is from a freshwater sponge; tags in brackets are library labels; higher = faster piRNA-guided slicing of the target
# Settings: guide: piRNA #2 5'p-UUAGGUAACCCAGUAGAUCCAGAGGAAUUC; auxiliary factor: 500 nM mouse GTSF1
# Outline: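 With or without 500 nM GTSF1 partner protein, 1 nM active affinity-purified piRISC carrying one synthetic guide was mixed with 0.1 nM transcribed, DNA-blocked target RNA library in HEPES–potassium acetate buffer at 33 °C for 0–8 or 0–960 min. Uncleaved targets were sequenced and normalised to depth and to weakly complementary targets, three trials were pooled, and k3 was capped at 0.0001 min^-1. The pre-steady-state cleavage rate came from a burst-and-steady-state fit.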
row,Sequence,pre-steady-state target cleavage rate
1,CUUAAGGAGACCUUCUACAGCGUUACCUAA,0.00566 ± 0.0029
2,GAAUUCCUCUCGAUCUACUGGGUUACCAAA,0.564 ± 0.067
3,CUUAAGGGCUGGAUCUACUGGGUUACCUAA,0.159 ± 0.037
4,CUUUUCCUCUCGUUCUACUGGGUUACCUAA,0.519 ± 0.041
5,CUUAACCUCUCGAUCUUCUGGGUUACCUAA,0.47 ± 0.044
6,CAAUUCCACUCGAUCUACUGGGUUACCUAA,0.798 ± 0.047
7,CAAAUCCUCUCGAUCUACUGGGUUACCUAA,0.641 ± 0.05
8,GAUUUCCUCUGGAUCUACUGGGUUACCUAA,0.183 ± 0.042
9,CUUUUCCUCACGAUCUACUGGGUUACCUAA,0.635 ± 0.051
10,CAAUUCCUCUGGAUCUACUGGGUUACCUGA,0.328 ± 0.086
11,CUUAAGGAGAGGAUCUACUGGGUUAACCUAA,0.00722 ± 0.0036
12,CUUAAGGUCUGGAUGUUCUGGGUUACCUAA,0.05 ± 0.018
13,CUAAUCCUCUCGAUCUACUGGGUUACCUAA,0.631 ± 0.042
14,CAAUUCCUCUCGAUCUACUCGGUUACCUAA,0.22 ± 0.022
15,GAAUUCGUCUGGAUCUACUGGGUUAGCUAA,0.293 ± 0.068
16,CAAUUCCUCUCGAUCAACUGGGUUACCUAA,0.721 ± 0.053
17,CUUAAGGAGACCUUCCUACUGGGUUACCUAA,0.00294 ± 0.0029
18,CUAUUCCACUGGAUCUACUGGGUUACCUAA,0.588 ± 0.061
19,GAAUUCCUCUGGUUCUACUGGGUAACCUAA,0.288 ± 0.063
20,CUAUUCCUCUGGAUCUACUGGGUUACCUAAA,0.333 ± 0.047
21,CUUAAGGUCUGGAACUAGUGGGUUACCUAA,0.0577 ± 0.017

row,Sequence,pre-steady-state target cleavage rate
1,CAAUUCCUCUGGCAUCUACUGGGUUACCUAA,0.636 ± 0.17
2,CAAUUCCUCACCAUCUACUGGGUUACCUAA,0.573 ± 0.069
3,CAAUUCCUCUGGAUUACUGGGUUACCUAA,0.692 ± 0.054
4,CUAUUCCUCUCGGAUCUACUGGGUUACCUAA,0.575 ± 0.089
5,CAAUUCCUCUCGAUCUACUGGGUAACCUAA,0.476 ± 0.058
6,CUUAAGCUCAGGAUCUACAGGGUUACCUAA,0.081 ± 0.014
7,CUAUUCCUCUGGAUCUUCUGGGUUACCUAA,0.412 ± 0.054
8,CUUAACCACUGGAUCUACUGGGUUACGUAA,0.402 ± 0.031
9,CUUAAGGAGUGGAUCUACACCGUUACCUAA,0.0034 ± 0.0022
10,CAAUUCCUCUGGAUCUACAGGGUUUCCUAA,0.178 ± 0.026
11,CUUAAGGACUGGAUCUACUGGGUCUACCUAA,0.0638 ± 0.033
12,GAUUUCCUCUGGUUCUACUGGGUUACCUAA,0.524 ± 0.046
13,CUUAUCCUCUGGAUCUACAGGGUAACCUAA,0.128 ± 0.023
14,CUUAACCUGCUGGAUCUACUGGGUUACCUAA,0.356 ± 0.036
15,CAAUUCCUCUCCUUCUACUGGGUUACCUAA,0.613 ± 0.058
16,CUUAUCCUCUCGUUCUACUGGGUUACCUAA,0.41 ± 0.039
17,CUAUUCCUCUGGGAUCUACUGGGUUACCUAA,0.514 ± 0.042
18,GUAUUCCUCUGGAUCUACUGGGUUACGUAA,0.377 ± 0.057
19,CAAUUCCAUCUGGAUCUACUGGGUUACCUAA,0.568 ± 0.064
20,CUUAAGGAGUGGGAUCUACUGGGUUACCUAA,0.0146 ± 0.0073
